Where a name gives a salt, the structure may show the parent alone.
Test system: Saccharomyces cerevisiae BY4741 SeMeCo community
Assay: z-score of subpopulation abundance vs DMSO median, subpopulation auxotrophic for HLU; higher = larger share of this subpopulation than in DMSO controls
Details: 10 µM; 24 h; SM minimal medium; subpopulation (auxotrophy): HLU
Summary of the method: (§1)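 Four plasmids, each restoring a single auxotrophy and encoding a distinct fluorescent protein, were carried by a Saccharomyces cerevisiae BY4741 community. After overnight growth to OD600 1.0 and dilution to 0.3, 70 µl per well was grown for 24 h in minimal SM medium on 384-well plates acoustically predosed with library drugs at 10 µM final. Following paraformaldehyde fixation, automated confocal microscopy was used, with single-auxotroph fluorescent strains defining thresholds and autofluorescence correction. Subpopulation abundance was then scored as a z-score against the vehicle-well median.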

Row | Structure (SMILES) | z-score of subpopulation abundance
1 | CC1=C(C(=O)OCCN(Cc2ccccc2)c2ccccc2)C(c2cccc([N+](=O)[O-])c2)C(P2(=O)OCC(C)(C)CO2)=C(C)N1 (configuration not stated) [Efonidipine] | 1.2
2 | CS(=O)(=O)c1ccc([C@@H](O)[C@@H](CF)NC(=O)C(Cl)Cl)cc1 [Florfenicol] | -0.45
3 | COC(=O)C1=C(C)NC(C)=C(C(=O)OC(C)(C)CN(C)CCC(c2ccccc2)c2ccccc2)C1c1cccc([N+](=O)[O-])c1 (configuration not stated) [Lercanidipine hydrochloride] | 0.32
4 | O=c1[nH]c2ccccc2n1CCN1CCN(c2cccc(C(F)(F)F)c2)CC1 [Flibanserin] | -0.49
5 | NC1CCN(c2nc3c(cc2F)c(=O)c(C(=O)O)cn3-c2ccc(F)cc2F)C1 (configuration not stated) [Tosufloxacin p-Toluenesulfonate Hydrate] | 0.67
6 | CC1(C)S[C@@H]2[C@H](NC(=O)[C@H](NC(=O)N3CCNC3=O)c3ccccc3)C(=O)N2[C@H]1C(=O)O [Azlocillin sodium salt] | -0.4
7 | CCN(CC)CCOC(=O)c1ccc(N)cc1Cl [Chloroprocaine HCl] | 0.39

Test system: Saccharomyces cerevisiae BY4741 SeMeCo community
Assay: z-score of subpopulation abundance vs DMSO median, subpopulation auxotrophic for HLM; higher = larger share of this subpopulation than in DMSO controls
Details: 10 µM; 24 h; SM minimal medium; subpopulation (auxotrophy): HLM
Summary of the method: as §1

Row | Structure (SMILES) | z-score of subpopulation abundance
8 | C=C[C@]1(C)C[C@@H](OC(=O)CSC(C)(C)CNC(=O)[C@H](N)C(C)C)[C@]2(C)[C@H](C)CC[C@]3(CCC(=O)[C@H]32)[C@@H](C)[C@@H]1O [Valnemulin HCl] | 0.18
9 | C#C[C@]1(O)CC[C@H]2[C@@H]3CCC4=Cc5oncc5C[C@]4(C)[C@H]3CC[C@@]21C [Danazol] | -0.39
10 | Cc1c(OCC(F)(F)F)ccnc1C[S+]([O-])c1nc2ccccc2[nH]1 (configuration not stated) [Lansoprazole] | 0.03
11 | Cc1ncc([N+](=O)[O-])n1C [Dimetridazole] | 0.46
12 | CC(=O)OCC[N+](C)(C)C [Acetylcholine iodide] | -1.52
13 | CN1C2CCCC1CC(NC(=O)c1nn(C)c3ccccc13)C2 (configuration not stated) [Granisetron HCl] | -0.26
14 | NC(=O)OCC(COC(N)=O)c1ccccc1 [Felbamate] | -1.16
15 | CCCN(CCC)CCc1cccc2c1CC(=O)N2 [Ropinirole HCl] | -0.19
16 | CC(=O)NO [Acetohydroxamic acid] | 0.6
17 | COc1ccc2c3c1O[C@H]1C[C@@H](O)C=C[C@@]31CCN(C)C2 [Galanthamine HBr] | -0.5
18 | CCN(CC)CC#CCOC(=O)C(O)(c1ccccc1)C1CCCCC1 (configuration not stated) [Oxybutynin chloride] | -0.24
19 | Cc1cccc(N(C)C(=S)Oc2ccc3ccccc3c2)c1 [Tolnaftate] | -0.75
20 | CC(C)Cc1ccc(C(C)C(=O)O)cc1 (configuration not stated) [Ibuprofen Lysine] | -0.36
21 | O=C(Nc1cc(Cl)cc(Cl)c1O)c1c(O)c(Cl)cc(Cl)c1Cl [Oxyclozanide] | 0.96
22 | CN1CCN(CC(=O)N2c3ccccc3C(=O)Nc3cccnc32)CC1 [Pirenzepine dihydrochloride] | -0.87
23 | O=C(O)CCc1nc(-c2ccccc2)c(-c2ccccc2)o1 [Oxaprozin] | -0.64
24 | CC[C@H]1OC(=O)[C@H](C)[C@@H](O[C@H]2C[C@@](C)(OC)[C@@H](O)[C@H](C)O2)[C@H](C)[C@@H](O[C@@H]2O[C@H](C)C[C@H](N(C)C)[C@H]2O)[C@](C)(O)C[C@@H](C)C(=O)[C@H](C)[C@H]2OC(=O)O[C@@]21C [Erythromycin Cyclocarbonate] | 0.52
25 | CC(Cc1ccc(O)c(O)c1)C(C)Cc1ccc(O)c(O)c1 (configuration not stated) [Nordihydroguaiaretic acid (NDGA)] | -0.39
26 | CCOc1cc(N)c(Cl)cc1C(=O)NCC1CN(Cc2ccc(F)cc2)CCO1 (configuration not stated) [Mosapride] | 0.45
27 | C/C(=C\C(=O)OCCCCCCCCC(=O)O)C[C@@H]1OC[C@H](C[C@@H]2O[C@H]2[C@@H](C)[C@H](C)O)[C@@H](O)[C@H]1O [Mupirocin calcium] | -0.09
28 | CCN(CC)CCNC(=O)c1cc(Cl)c(N)cc1OC [Metoclopramide] | 0.54
29 | CC1=C(C(=O)OCCN(Cc2ccccc2)c2ccccc2)C(c2cccc([N+](=O)[O-])c2)C(P2(=O)OCC(C)(C)CO2)=C(C)N1 (configuration not stated) [Efonidipine] | 1.02
30 | CS(=O)(=O)c1ccc([C@@H](O)[C@@H](CF)NC(=O)C(Cl)Cl)cc1 [Florfenicol] | -0.4
31 | COC(=O)C1=C(C)NC(C)=C(C(=O)OC(C)(C)CN(C)CCC(c2ccccc2)c2ccccc2)C1c1cccc([N+](=O)[O-])c1 (configuration not stated) [Lercanidipine hydrochloride] | 0.74
32 | O=c1[nH]c2ccccc2n1CCN1CCN(c2cccc(C(F)(F)F)c2)CC1 [Flibanserin] | -0.86
33 | CC1(C)S[C@@H]2[C@H](NC(=O)[C@H](NC(=O)N3CCNC3=O)c3ccccc3)C(=O)N2[C@H]1C(=O)O [Azlocillin sodium salt] | -0.3

Test system: Saccharomyces cerevisiae BY4741 SeMeCo community
Assay: z-score of subpopulation abundance vs DMSO median, subpopulation auxotrophic for HUM; higher = larger share of this subpopulation than in DMSO controls
Details: 10 µM; 24 h; SM minimal medium; subpopulation (auxotrophy): HUM
Summary of the method: as §1

Row | Structure (SMILES) | z-score of subpopulation abundance
34 | C=C[C@]1(C)C[C@@H](OC(=O)CSC(C)(C)CNC(=O)[C@H](N)C(C)C)[C@]2(C)[C@H](C)CC[C@]3(CCC(=O)[C@H]32)[C@@H](C)[C@@H]1O [Valnemulin HCl] | 0.58
35 | C[N+]1(C)CCC(=C(c2ccccc2)c2ccccc2)CC1 [Diphemanil Methylsulfate] | 0.68
36 | NCc1ccccc1CC(=O)N[C@@H]1C(=O)N2C(C(=O)O)=C(CSc3nnnn3CC(=O)O)CS[C@H]12 [Ceforanide] | 0.56
37 | CC(C(=O)O)c1cccc(C(=O)c2ccccc2)c1 (configuration not stated) [Ketoprofen] | -0.02
38 | C#C[C@]1(O)CC[C@H]2[C@@H]3CCC4=Cc5oncc5C[C@]4(C)[C@H]3CC[C@@]21C [Danazol] | 0.74
39 | CC(C(O)c1ccc(O)cc1)N1CCC(Cc2ccccc2)CC1 (configuration not stated) [Ifenprodil Tartrate] | -1.27
40 | Cc1ncc([N+](=O)[O-])n1C [Dimetridazole] | 0.28
41 | CC(=O)N1CCN(c2ccc(OCC3COC(Cn4ccnc4)(c4ccc(Cl)cc4Cl)O3)cc2)CC1 (configuration not stated) [Ketoconazole] | 0.03
42 | CN1C2CCCC1CC(NC(=O)c1nn(C)c3ccccc13)C2 (configuration not stated) [Granisetron HCl] | 0.03
43 | CCCN(CCC)CCc1cccc2c1CC(=O)N2 [Ropinirole HCl] | 0.58
44 | CC(=O)NO [Acetohydroxamic acid] | 0.08
45 | COc1ccc2c3c1O[C@H]1C[C@@H](O)C=C[C@@]31CCN(C)C2 [Galanthamine HBr] | 0.61
46 | O=C1CC2(CCCC2)CC(=O)N1CCCCN1CCN(c2ncccn2)CC1 [Buspirone HCl] | -0.84
47 | Cc1cccc(N(C)C(=S)Oc2ccc3ccccc3c2)c1 [Tolnaftate] | -0.16
48 | CC(C)Cc1ccc(C(C)C(=O)O)cc1 (configuration not stated) [Ibuprofen Lysine] | -3.01
49 | CN1CCN(CC(=O)N2c3ccccc3C(=O)Nc3cccnc32)CC1 [Pirenzepine dihydrochloride] | -0.75
50 | O=C(O)CCc1nc(-c2ccccc2)c(-c2ccccc2)o1 [Oxaprozin] | -1.67
51 | CC[C@H]1OC(=O)[C@H](C)[C@@H](O[C@H]2C[C@@](C)(OC)[C@@H](O)[C@H](C)O2)[C@H](C)[C@@H](O[C@@H]2O[C@H](C)C[C@H](N(C)C)[C@H]2O)[C@](C)(O)C[C@@H](C)C(=O)[C@H](C)[C@H]2OC(=O)O[C@@]21C [Erythromycin Cyclocarbonate] | 0.96
52 | CN1CCC(=C2c3ccccc3C=Cc3ccccc32)CC1 [Cyproheptadine hydrochloride] | -0.68
53 | CC(Cc1ccc(O)c(O)c1)C(C)Cc1ccc(O)c(O)c1 (configuration not stated) [Nordihydroguaiaretic acid (NDGA)] | -0.77
54 | CCOc1cc(N)c(Cl)cc1C(=O)NCC1CN(Cc2ccc(F)cc2)CCO1 (configuration not stated) [Mosapride] | 0.4
55 | Cc1cc(C)nc(NS(=O)(=O)c2ccc(N)cc2)n1 [Sulfamethazine Sodium Salt] | -0.93
56 | CCN(CC)CCNC(=O)c1cc(Cl)c(N)cc1OC [Metoclopramide] | 0.35
57 | O=C1[C@H]2CCCC[C@H]2C(=O)N1CCCCN1CCN(c2nsc3ccccc23)CC1 [Perospirone hydrochloride] | -0.23
58 | CS(=O)(=O)c1ccc([C@@H](O)[C@@H](CF)NC(=O)C(Cl)Cl)cc1 [Florfenicol] | -0.98
59 | O=c1[nH]c2ccccc2n1CCN1CCN(c2cccc(C(F)(F)F)c2)CC1 [Flibanserin] | -0.15
60 | NC1CCN(c2nc3c(cc2F)c(=O)c(C(=O)O)cn3-c2ccc(F)cc2F)C1 (configuration not stated) [Tosufloxacin p-Toluenesulfonate Hydrate] | -0.83
61 | CC1(C)S[C@@H]2[C@H](NC(=O)[C@H](NC(=O)N3CCNC3=O)c3ccccc3)C(=O)N2[C@H]1C(=O)O [Azlocillin sodium salt] | -1.31
62 | CCN(CC)CCOC(=O)c1ccc(N)cc1Cl [Chloroprocaine HCl] | 0.14

From the supplement of paper PMC8975748
